Screening data: PubChem BioAssay, National Center for Advancing Translational Sciences (NCATS)
The list is not random: actives were taken first. Their share in the collection is about 19%.
Giardia kill: Small Molecules that selectively kill Giardia lamblia: qHTS | Giardia lamblia trophozoite viability | activity change, % at 7.66 µM, hits read low | 0.15% of 340,000 active; in the data active means activity change below about -80%; inconclusive means between about -30% and that limit;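 further: parasites exposed to compound for two days anaerobically before the ATP read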
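Giardia trophozoites, 100 cells per well, were exposed to compounds for 48 hrs at 37 deg C under anaerobic conditions; viability was then read as ATP content by bioluminescence after 15-30 min at room temperature.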
IL-1B inflam inh: qHTS for Inhibitors of Inflammasome Signaling: IL-1-beta AlphaLISA Primary Screen; 4.7% of 360,000 active; THP-1 LPS/ATP IL-1B secretion, AlphaLISA, 16 h; active compounds read low; activity change, % at 57.5 µM; in the data active means activity change below about -50%; inconclusive means mostly about -30% to -49%
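THP-1 cells pretreated 1 hr with compounds (up to 57.5 uM final), then stimulated with LPS (250 ng/mL final) plus ATP (1.25 mM final); secreted IL-1B measured by AlphaLISA after 16 hr, decreased signal indicating inhibition.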
TDP1 cell noCPT: qHTS for Inhibitors of human tyrosyl-DNA phosphodiesterase 1 (TDP1): qHTS in cells in absence of CPT | DT40 Tdp1-/- hTDP1 cells, no CPT, ATP luminescence, 48 h | Potency, µM (top dose mostly 46.2 µM), for inactives: at the highest dose activity change, negative = growth inhibition, usual class: inhibitors | 15% of 420,000 active | AID 686978, 2013; further: potency means the concentration at half of the fitted maximal effect; nearly all actives have a fitted effect of over 55% in size
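Seeded 400 DT40-hTDP1 cells/well (vehicle DMSO, no 20 nM CPT); pinned compounds; ≥48 hr at 37 °C; CellTiter-Glo luminescence as viability measure.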
DT40 TDP1 CPT: qHTS for Inhibitors of human tyrosyl-DNA phosphodiesterase 1 (TDP1): qHTS in cells in presence of CPT; 12% of 420,000 active; AID 686979, 2013; chicken DT40 Tdp1-/-;hTDP1 cells + 20 nM CPT, ATP luminescence, 48 h; Potency, µM (doses to about 46.2 µM), for inactives: at the highest dose activity change, negative = growth inhibition, actives largely listed as inhibitors; further: potency means the concentration at half of the fitted maximal effect; nearly all actives have a fitted effect of over 55% in size
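Chicken DT40 Tdp1-/- cells stably complemented with human TDP1 were seeded at 400 cells/well in medium containing 20 nM camptothecin, exposed to pin-transferred compounds, and grown at 37 °C for at least 48 hr. Viability was read as ATP luminescence.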
TDP1 block: qHTS Assay for Inhibitors of Tyrosyl-DNA Phosphodiesterase (TDP1). Tyrosyl-DNA phosphodiesterase 1 (Homo sapiens), Q9NUW8. recombinant TDP1, AlphaScreen DNA substrate cleavage. Potency, µM (series often up to 130 µM), for inactives: at the top dose activity change, negative = inhibition, most hits filed as inhibitors. 0.28% of 350,000 active. AID 485290, 2010; further: potency means the concentration at half of the fitted maximal effect; nearly all actives have a fitted effect of over 40% in size
Target sequence (Q9NUW8 whole entry, looked up): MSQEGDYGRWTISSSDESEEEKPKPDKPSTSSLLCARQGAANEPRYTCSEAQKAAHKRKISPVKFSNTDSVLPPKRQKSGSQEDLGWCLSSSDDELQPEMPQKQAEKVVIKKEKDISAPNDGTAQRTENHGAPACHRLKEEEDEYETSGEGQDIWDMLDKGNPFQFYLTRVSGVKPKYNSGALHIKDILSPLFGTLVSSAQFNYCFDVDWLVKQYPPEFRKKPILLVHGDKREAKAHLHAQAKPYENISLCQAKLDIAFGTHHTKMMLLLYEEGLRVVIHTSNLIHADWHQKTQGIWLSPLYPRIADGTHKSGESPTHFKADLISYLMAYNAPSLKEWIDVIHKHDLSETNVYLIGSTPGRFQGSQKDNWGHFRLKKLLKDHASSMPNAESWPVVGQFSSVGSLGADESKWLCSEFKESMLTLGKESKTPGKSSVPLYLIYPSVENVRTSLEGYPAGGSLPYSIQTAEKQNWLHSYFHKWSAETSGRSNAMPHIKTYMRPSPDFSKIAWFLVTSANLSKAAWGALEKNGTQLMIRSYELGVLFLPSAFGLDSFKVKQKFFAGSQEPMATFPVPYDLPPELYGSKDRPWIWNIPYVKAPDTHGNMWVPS
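E. coli-derived human Tdp1, 1 nM final. Cpd preinc 15 min RT; substrate 15 nM final, 5 min RT; AS bead mix 10 ug/ml final, 10 min RT. Signal loss = tyrosine-FITC cleavage. No-enzyme wells = max signal.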
ELG1 DNA repair: qHTS screen for small molecules that inhibit ELG1-dependent DNA repair in human embryonic kidney (HEK293T) cells expressing luciferase-tagged ELG1 | HEK293T ELG1-luciferase reporter, luminescence, 16 h; DNA damage induced by 5-fluorouridine | Potency, µM (highest dose often 46.1 µM), inactives show top-dose activity change, negative = inhibition, usual class: inhibitors | 2.3% of 330,000 active | AID 504467, 2011; further: potency means the concentration at half of the fitted maximal effect; nearly all actives have a fitted effect of over 55% in size
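Luminescence from the luciferase reporter, measured 30 min after ONE-Glo reagent at room temperature, was the read-out. Beforehand, 2,000 cells per well were exposed for 16 hr at 37 °C to 5-fluorouridine together with compound or vehicle.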
* hit, by the source's call; ? = inconclusive; · = no result shown; [ ] = remark or other dose. Unless noted, the call rests on the fitted dose curve; in most records, active means well fitted curve in the direction sought with a large enough effect; inconclusive means small, poorly fitted or top-dose-only effect, or another doubt; inactive means no such curve, though single readings can be large; an effect the other way counts as inactive or inconclusive. On the % scale 0 is the no-effect control and ±100 the full control effect.

SMILES	Giardia kill	IL-1B inflam inh	TDP1 cell noCPT	DT40 TDP1 CPT	TDP1 block	ELG1 DNA repair
Cc1cc2c(cc1C)-n1nnnc1C(N1CCCNCC1)C(=O)N2 (centres undefined)	·	21	-17%	?	·	·
CCc1ccc(CNC(=O)c2ccc(CS(=O)(=O)Cc3ccccc3C)o2)cc1	·	·	21µM*	21µM*	8%	·
COc1ccc(NC(=O)C2CC(c3c(F)cccc3Cl)=NO2)cc1 (centres undefined)	-20	-15	?	-17%	·	?
COc1ccc(/C=N/NC(=O)c2cccnc2)cc1COc1ccc([N+](=O)[O-])c(C)c1	-8	·	4.1µM*	3.7µM*	5%	15µM*
COc1ccccc1C1C(C(N)=O)=C(C)Nc2nc(-c3ccc(Cl)cc3)nn21 (centres undefined)	-6	-25	10%	3%	4%	?
COc1cc(/C=N/Nc2nncc3ccccc23)cc(OC)c1OC	-10	-30	12µM*	21µM*	·	?
N#Cc1ccc(NC(=O)Nc2ccc(Cl)cc2)cc1	9	-110*	3.7µM*	2.9µM*	3%	?
COc1ccc(OC)c(N(C)S(=O)(=O)c2cc3c(cc2C)NC(=O)CO3)c1	?	10	?	?	·	11%
N#CC(c1nc2ccccc2nc1N1CCOCC1)S(=O)(=O)c1ccccc1 (centres undefined)	-2	·	29µM*	-7%	3%	?
O=C(c1cc(COc2cccc(C(F)(F)F)c2)on1)N1C[C@@H]2CCC[C@H]1C2	-16	?	?	?	-10%	?
Cc1cc(C)c(C)c(S(=O)(=O)ON2C(=O)c3ccccc3C2=O)c1C	9	-119*	2.3µM*	2.6µM*	-4%	?
C/C(=N\NC(=O)c1n[nH]c2c1CCC2)c1cccs1	14	·	-4%	1%	-2%	?
O=S1(=O)N=C(Oc2ccccc2-c2ccccc2)c2ccccc21	·	·	·	·	2%	·
COc1ccc(C2c3[nH]c4ccccc4c3CCN2Cc2ccoc2)c(F)c1 (centres undefined)	8	0	16µM*	?	7%	13%
CCOc1ccc(C(=O)NCC(c2ccc3c(c2)OCO3)N2CCOCC2)cc1 (centres undefined)	·	·	?	-8%	8%	·
COc1ccc(CCNC(c2ccc(F)cc2)c2nnc(-c3ccccc3Cl)o2)cc1OC (centres undefined)	·	·	?	?	2%	·
COc1ccc(-c2nc(Cn3c(SCc4ccc(F)cc4)nc4ccncc43)c(C)o2)cc1OC	-11	-20	21µM*	?	4%	?
Cc1ccc2c(c1)CCCN2CC(=O)Nc1cccc(S(=O)(=O)N2CCCC2)c1	0	0	?	?	9%	4%
COc1ccc(-c2cc(=O)c3ccccc3o2)cc1OC	·	·	15µM*	?	8%[56.1 µM]	·
O=C(CC1CC2CCC1C2)N1CCN(S(=O)(=O)c2ccccc2C(F)(F)F)CC1 (centres undefined)	-10	16	?	-10%	-1%	11µM*
Cc1cc(/C=C(\C#N)C(=O)NCC2CCCO2)c(C)n1-c1ccc(Cl)cc1 (centres undefined)	4	-2	?	10µM*	11%	?
COc1cc(Nc2nc3c(S(=O)(=O)c4cccc(Cl)c4)nnn3c3ccsc23)cc(OC)c1	·	·	7.3µM*	9.2µM*	-3%	·
CCCS(=O)(=O)N1CCCC(C(=O)Oc2ccc(C)c(C)c2)C1 (centres undefined)	0	-9	-2%	2%	·	-5%
CNC(=O)c1cccc(NC(=O)c2ccccc2OCc2ccccc2)c1	3	6	?	?	3%	11%
N#C/C(=C\c1cn(Cc2ccc(F)cc2)c2ccccc12)C(=O)NCc1ccco1	-8	16	?	18µM*	-3%	?
SMILES	Giardia kill	IL-1B inflam inh	TDP1 cell noCPT	DT40 TDP1 CPT	TDP1 block	ELG1 DNA repair
Cc1ccc(S(=O)(=O)N2CCOCC2)cc1NC(=O)Nc1ccc([N+](=O)[O-])cc1	-10	-3	?	?	2%	1%
COC(=O)c1cnc(Oc2ccc(NC(=O)NC(=O)c3ccccc3Cl)cc2)cc1C(F)(F)F	2	8	4.1µM*	?	4%	-18%
COc1ccc(-c2c3c(nc4sc(C(=O)Nc5ccc(Cl)cc5)c(N)c24)CC(C)(C)CC3=O)cc1	·	·	8.2µM*	16µM*	·	·
Fc1ccccc1NC(=S)NC1CCCC1	-8	12	23µM*	?	1%	-11%
CC1(c2ccc3c(c2)OCO3)NC(=O)N(CC(=O)c2ccc[nH]2)C1=O (centres undefined)	-10	3	-21%	3%	-10%	1%
Fc1ccc2nc(C(F)(F)F)cc(N3CCOCC3)c2c1	-8	4	-4%	-3%	·	0%
Cn1c(=O)n(-c2cccc(Cl)c2)c(=O)c2sc3ccccc3c21	·	·	?	-2%	0%	·
Cc1cc(C)cc(OCC(=O)N(C)CC(=O)Nc2ccc(Cl)c(C(F)(F)F)c2)c1	15	-78*	?	?	0%	-24%
CCOc1ccc(NC(=O)c2ccc3c(c2)CCN3S(C)(=O)=O)cc1	3	-26	-13%	1%	·	-8%
Cc1ccc(NC(=O)c2cnc(SCC(=O)N3CCCc4ccccc43)n(C)c2=O)cc1C	·	·	3%	-5%	-3%	·
Cc1ccc(S(=O)(=O)NCCn2cnc([N+](=O)[O-])n2)cc1	-12	25	-13%	2%	-3%	-3%
Cc1cc(C(=O)Nc2ccc(N3CCOCC3)cc2)c2ccccc2n1	-9	7	-16%	4%	6%	5%
COc1ccc(NC(=O)c2oc3ccc(S(=O)(=O)N(C)C4CCCCC4)cc3c2C)cc1Cl	·	·	5.8µM*	9.2µM*	3%	·
CCc1[nH]nc2c1C(C1C=CCCC1)C(C#N)=C(N)O2 (centres undefined)	22	-54*	21µM*	23µM*	7%	?
